From PubChem BioAssay AID485346 (Sanford-Burnham Center for Chemical Genomics, 2010) come the findings set out here.

Among all 330,000 compounds or so, about 10,000 (3%) were called active.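 Rule for the calls: active = inhibition of at least 50% at 8 µM in the primary screen; inactive = the rest.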 The full list was thinned out, with actives kept by preference.

Protein Mdm4 (Homo sapiens) + E3 ubiquitin-protein ligase Mdm2 (Homo sapiens), sequence (O15151 whole entry, looked up): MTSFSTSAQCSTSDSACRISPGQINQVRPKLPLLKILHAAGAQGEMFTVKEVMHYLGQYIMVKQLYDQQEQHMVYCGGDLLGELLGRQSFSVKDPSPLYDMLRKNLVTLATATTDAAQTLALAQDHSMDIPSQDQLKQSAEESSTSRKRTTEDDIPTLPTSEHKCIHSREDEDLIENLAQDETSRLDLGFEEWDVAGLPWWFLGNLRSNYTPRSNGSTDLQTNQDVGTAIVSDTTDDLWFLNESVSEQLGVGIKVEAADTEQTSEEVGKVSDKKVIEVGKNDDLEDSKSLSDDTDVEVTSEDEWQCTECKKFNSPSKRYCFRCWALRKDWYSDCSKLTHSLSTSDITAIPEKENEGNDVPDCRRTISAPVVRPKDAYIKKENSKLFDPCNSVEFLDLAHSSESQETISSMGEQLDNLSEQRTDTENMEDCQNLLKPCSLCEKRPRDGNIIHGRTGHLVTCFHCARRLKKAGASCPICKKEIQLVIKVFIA
Protein Mdm4 (Homo sapiens) + E3 ubiquitin-protein ligase Mdm2 (Homo sapiens), sequence (Q00987 whole entry, looked up): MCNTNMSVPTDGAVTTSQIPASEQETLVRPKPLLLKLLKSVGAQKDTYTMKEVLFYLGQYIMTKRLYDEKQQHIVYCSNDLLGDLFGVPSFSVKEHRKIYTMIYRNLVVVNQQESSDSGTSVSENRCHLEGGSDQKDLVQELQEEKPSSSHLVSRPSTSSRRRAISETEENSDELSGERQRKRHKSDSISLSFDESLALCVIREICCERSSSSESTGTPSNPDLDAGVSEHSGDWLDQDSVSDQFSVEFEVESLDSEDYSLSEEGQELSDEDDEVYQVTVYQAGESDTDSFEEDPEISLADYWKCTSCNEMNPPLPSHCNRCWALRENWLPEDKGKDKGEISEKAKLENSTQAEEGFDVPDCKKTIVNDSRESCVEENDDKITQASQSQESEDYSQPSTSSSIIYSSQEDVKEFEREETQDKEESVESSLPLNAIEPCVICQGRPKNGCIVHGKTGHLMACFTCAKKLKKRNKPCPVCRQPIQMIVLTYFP

The test addresses Protein Mdm4 (Homo sapiens) + E3 ubiquitin-protein ligase Mdm2 (Homo sapiens) (UniProt O15151+Q00987). The test is described as follows: disruptors of Mdm2/MdmX RING complex – cell-based, luminescence, split luciferase, SaOS-2, uHTS, primary screen (AID 485346). The conditions noted are these: SaOS-2 split-luciferase Mdm2/MdmX complementation, at 8 µM, active compounds read high.
Regarding `CC(C#N)OC(=O)c1cccnc1SCC(=O)Nc1ccc2c(c1)OCO2` (centres undefined), the inhibition (in general, the relative decrease from the control value, in per cent) was -12.8% (inactive).

As to `Cn1cc(S(=O)(=O)NC(c2ccccc2)c2ccccc2)c(=O)n(C)c1=O`, the inhibition is 7.36% (inactive).

Take `Nc1ccc(C(=O)NCc2ccccc2)cc1`: the inhibition was 3.98% (inactive).

For the molecule `NS(=O)(=O)c1cccc(NC(=O)COC(=O)c2cc([N+](=O)[O-])ccc2N2CCCC2)c1`, the inhibition was 17.6% (inactive).

For the molecule `Cc1cccc(CNS(=O)(=O)c2ccc(-c3cnc(C4CC4)o3)cc2)c1`, the inhibition was 35.8% (inactive).

On to `O=C(CCCN1C(=O)/C(=C/c2ccccc2)SC1=S)Nc1ccc(O)cc1`, for which the inhibition was 94.8% (active).

In the case of `Fc1ccc(-c2ccc(CNCc3ccccn3)o2)cc1Cl`, the inhibition was 1.76% (inactive).

As to `COc1cc(C2C(C#N)=C(N)Oc3n[nH]c(-c4ccccn4)c32)cc(OC)c1OC` (centres undefined), the inhibition was 1.17% (inactive).

`CC1CCN(C(=O)CCc2nnc3ccc(NCc4ccco4)nn23)CC1`: the inhibition is 22.2% (inactive).

Consider `O=[N+]([O-])/C=C/c1ccc2c(ccn2Cc2ccccc2)c1`, for which the inhibition was 95.5% (active).

Take `COc1ccc2sc(-c3ccc(S(C)(=O)=O)cc3)c(-c3ccc(C(N)=O)cc3)c2c1`: the inhibition was 12% (inactive).

For `CC(=O)Nc1ccc(NC(=O)C(NS(=O)(=O)c2ccc3c(c2)OCCO3)C(C)C)cc1` (centres undefined), the inhibition was 1.24% (inactive).

Take `CCNS(=O)(=O)c1ccc(NC(=O)Nc2cccc(C(F)(F)F)c2)cc1`: the inhibition was 52.6% (active).

Take `COC(=O)CCC(=O)N1CCCC(CO)(Cc2ccccc2)C1` (centres undefined): the inhibition is -73.8% (inactive).

For the molecule `CCNC(=O)COC(=O)/C=C/c1c(C)nn(Cc2cccc(OC)c2)c1Cl`, the inhibition was 11.4% (inactive).

In the case of `CCCCNC(=O)C(C)N(CCN(C)C)C(=O)CCCN1C(=O)NC(c2ccc(Cl)cc2)C(C(=O)OCc2ccccc2)=C1C` (centres undefined), the inhibition is 84.8% (active).

Take `O=C(Nc1cccc(Br)c1)c1ccc2snnc2c1`: the inhibition was -3.74% (inactive).

Regarding `COc1ccc(C2CC(=O)Nc3sc(=N)c4c(N)c(C#N)c(N)nc4c32)cc1OC` (centres undefined), the inhibition was 19.8% (inactive).

As for `O=C(NC(=S)Nc1ccccc1C(=O)O)c1ccc(-c2ccc(Br)cc2)o1`, the inhibition was 44.1% (inactive).

For the molecule `CC(C)=CC(=O)Nc1nnc(-c2ccc(F)cc2)s1`, the inhibition is 80% (active).

For `O=C(COC(=O)CNC(=O)C1CCCCC1)NCc1ccccc1`, the inhibition was 17.1% (inactive).

Consider `COc1ccc(-c2sc3ccccc3c2-c2ccc(OCCN3CCOCC3)cc2)cc1`, for which the inhibition was 28.3% (inactive).

As for `O=C(NCCCN1CCOCC1)c1ccc2c(c1)N(Cc1cccc(F)c1)C(=O)c1ccccc1S2`, the inhibition is 13.8% (inactive).

Turning to `C/C(=N\NC(=O)c1cc(-c2ccc(O)cc2)nc2ccccc12)c1cccnc1`, the inhibition was -9.48% (inactive).
